Bioassay records as filed in PubChem BioAssay.
An excerpt weighted towards active compounds, which were near 11% of everything screened.
HP1b chromo inh: HP1-beta chromodomain-methylated histone interaction inhibition; P83916; AlphaScreen HP1-beta / biotin-H3K9me3 peptide binding; Potency, µM (highest dose often 114 µM), hits mostly inhibitors; actives 0.56% (n = 390,000); AID 540317; note: nearly all actives have a fitted effect of over 70% in size
Target sequence (P83916 whole entry, looked up): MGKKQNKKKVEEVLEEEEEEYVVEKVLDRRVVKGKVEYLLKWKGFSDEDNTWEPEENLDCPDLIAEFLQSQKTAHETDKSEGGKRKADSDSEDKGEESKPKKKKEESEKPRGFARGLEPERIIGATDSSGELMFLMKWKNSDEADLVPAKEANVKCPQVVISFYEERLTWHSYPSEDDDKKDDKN
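HP1-beta protein (50 nM final) preincubated 30 min at room temperature with biotinylated H3(1-18)K9me3 peptide (50 nM) in PBS pH 7.4, 0.01% Tween-20, then compound added for 30 min. AlphaScreen streptavidin donor/nickel chelate acceptor beads (10 ug/mL final), 30 min dark, luminescence read.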
G9a inh: blocks human histone lysine methyltransferase G9a | G9a H3K9 monomethylation, AlphaScreen, 2 h | Potency, µM (top dose mostly 102 µM), most hits filed as inhibitors | actives 8.8% (n = 350,000); note: nearly all actives have a fitted effect of over 75% in size
Target sequence (Q96KQ7 913-1193 limits assumed): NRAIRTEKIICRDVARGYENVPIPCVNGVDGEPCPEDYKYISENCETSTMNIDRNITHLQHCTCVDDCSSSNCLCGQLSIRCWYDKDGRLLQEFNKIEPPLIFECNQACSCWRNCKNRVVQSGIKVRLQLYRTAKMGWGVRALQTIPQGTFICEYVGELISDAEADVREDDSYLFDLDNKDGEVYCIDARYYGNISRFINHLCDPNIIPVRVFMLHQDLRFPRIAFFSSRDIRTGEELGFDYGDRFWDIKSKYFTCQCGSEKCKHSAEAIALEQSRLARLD
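Step 1: enzyme (final 20 nM) with compound, 15 min RT. Step 2: substrate peptide 500 nM and SAM 20 uM, 2 h RT. Step 3: anti-H3K9me1 antibody and AlphaScreen beads, 10 min, then plate read.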
L3MBTL1 block: inhibitors of human L3MBTL1; Q9Y468; AlphaScreen L3MBTL1–H3K9me1 peptide binding; Potency, µM (top dose mostly 57.1 µM), most hits filed as inhibitors; actives 0.66% (n = 230,000); note: nearly all actives have a fitted effect of over 60% in size
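L3MBTL1 (50 nM) pre-complexed 30 min with biotinylated H3(1-15)K9me1 peptide (75 nM), then compounds added for 30 min at room temperature; AlphaScreen streptavidin donor/nickel chelate acceptor beads (10 ug/mL final) read after 30 min dark incubation.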
JMJD2A Tudor: blocks the human JMJD2A Tudor domain; Potency, µM (titrated, usually from 114 µM), most hits filed as inhibitors; O75164; AID 504339; AlphaScreen JMJD2A-Tudor / H3K4me3 peptide binding; actives 4.4% (n = 390,000); note: nearly all actives have a fitted effect of over 50% in size
BAZ2B block: BAZ2B (human) inhibition; Q9UIF8; Potency, µM (series often up to 114 µM), hits mostly inhibitors; AlphaScreen BAZ2B-H3K14Ac peptide displacement; AID 504333; actives 4.4% (n = 360,000); note: nearly all actives have a fitted effect of over 60% in size
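Complex of BAZ2B and biotin-H3K14Ac (50 nM apiece) forms over 30 min at RT, then faces library compounds up to 110 uM for another 30 min; AlphaScreen beads added, 20 min dark incubation, luminescence read.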
Large screens that a line does not name were inactive. Calls come from the whole dose curve; as a rule, active = well fitted inhibition curve with a large enough effect; inconclusive = small, poorly fitted or top-dose-only effect; inactive = no such curve, though single readings can be large or run the other way.

Cc1cc(C)cc(N2C(=O)CSC23C(=O)N(CC(=O)NCCc2ccccc2)c2ccccc23)c1 (centres undefined)	none (no result: L3MBTL1 block)
Nc1ccn(-c2ncc(C(F)(F)F)cc2Cl)c(=O)n1	none
C#C[C@]1(O)CC[C@H]2[C@@H]3CCC4=CCCC[C@@H]4[C@H]3C(=C)C[C@@]21CC	none (no result: HP1b chromo inh, L3MBTL1 block, JMJD2A Tudor, BAZ2B block)
CC1CN(C(=O)N2CCC(C(=O)NCCCc3ccccc3)CC2)c2ccccc2O1 (centres undefined)	none (no result: L3MBTL1 block)
NC(=O)N/N=C/c1coc2ccc3ccccc3c2c1=O	none
Cc1cc(-c2ccco2)c(C#N)c2nc3ccccc3n12	G9a inh 13µM
O=C(O)C1=C[C@H](c2ccccc2)C[C@H](OCCCCO)O1	none (no result: G9a inh, L3MBTL1 block, BAZ2B block)
COCCSc1ccccc1C(=O)NCc1ccc(S(N)(=O)=O)cc1	G9a inh 45µM (no result: L3MBTL1 block)
CCN(CC)c1ccc(CNC(=O)C/C(C)=N/NC(=O)COc2ccc(C)cc2Br)cc1	HP1b chromo inh inconclusive, G9a inh inconclusive, JMJD2A Tudor inconclusive, BAZ2B block 45µM (no result: L3MBTL1 block)
Cc1nn(Cc2ccc(Cl)cc2)c2sc(C(=O)O)cc12	G9a inh 1µM (no result: L3MBTL1 block)
O=C(Nc1ccccc1)[C@@H]1[C@@H]2C(=O)N(c3ccc(F)cc3)C(=O)[C@@H]2[C@H]2C=CC=NN21	none (no result: G9a inh)
Cc1ccc(NC2CCCN(C(=O)CN3C(=O)c4ccccc4C3=O)C2)cc1C (centres undefined)	BAZ2B block inconclusive (no result: L3MBTL1 block)
CCCc1ccc(C(=O)NNc2ccccc2F)cc1	G9a inh 56.2µM
COc1ccc(NC(=O)C/C(C)=N/NC(=O)C(=O)NC2CCCCC2)c(OC)c1	G9a inh 16µM (no result: L3MBTL1 block)
COc1ccc(/C=C/C(=O)OCc2cc(=O)n3c(n2)sc2ccccc23)cc1	none
O=C(O)CCCCN1C(=O)/C(=C\c2ccc(OCc3ccccc3)c(OCc3ccccc3)c2)SC1=S	HP1b chromo inh inconclusive, JMJD2A Tudor 18µM, BAZ2B block 32µM (no result: L3MBTL1 block)
CC1(C)CC(=O)C2=C(C1)NC(SCC(=O)Nc1ccccc1)=C(C#N)C21CCCCC1	G9a inh inconclusive
O=C(CC(Nc1ccc(F)cc1)C(=O)O)c1ccccc1 (centres undefined)	G9a inh 10µM
[O-][n+]1c(/C=C/c2ccccc2)ccc2ccccc21	BAZ2B block inconclusive
Cc1cccc(C(=O)NC(=S)NNC(=O)COc2c(C)cccc2C)c1	G9a inh 7.94µM, JMJD2A Tudor inconclusive
CC(=O)C1=C(O)C(=O)N(c2ccc(O)cc2)C1c1ccccc1F (centres undefined)	G9a inh 79µM (no result: L3MBTL1 block)
CC(C)c1cccc(C(C)C)c1OCCCCCN1CCOCC1	none (no result: G9a inh, L3MBTL1 block, BAZ2B block)
CCOc1cc(N2CCOCC2)c(OCC)cc1NC(=O)COC(=O)CCOc1cc(C)ccc1C	none
O=C(CCN1C(=O)C2CCCCC2C1=O)Nc1ccc(Br)cc1F (centres undefined)	G9a inh inconclusive
COc1ccc(NC(=S)Nc2ccc(OC)cc2OC)c(OC)c1	G9a inh 4µM
Cc1ccc(-n2nc(C)c3c(C)c(CCC(=O)Nc4ccc(CN5CCCC5)cc4)c(C)nc32)cc1	G9a inh 50.1µM, JMJD2A Tudor inconclusive (no result: L3MBTL1 block)
O=C(NCCCN1CCOCC1)c1c(O)c2ccccc2[nH]c1=O	G9a inh 50µM
CS(=O)(=O)c1ccc(C(=O)Nc2cc(S(C)(=O)=O)ccc2Cl)cc1	G9a inh 44.7µM
Cc1ccc(N2CCN(C(=O)c3cc(-c4ccc(F)cc4)[nH]c3C)CC2C)cc1 (centres undefined)	HP1b chromo inh inconclusive, G9a inh inconclusive, JMJD2A Tudor inconclusive, BAZ2B block 45µM (no result: L3MBTL1 block)
Cc1ccc(NC(=S)N2CCn3cccc3C2c2cccnc2)cc1 (centres undefined)	G9a inh 44.7µM, JMJD2A Tudor inconclusive, BAZ2B block inconclusive
O=C(/C=C/c1ccccc1)OCCCCN=C1NS(=O)(=O)c2ccccc21	JMJD2A Tudor 28µM (no result: G9a inh)
CCOc1ccc(C2C(C(=O)c3ccc(C)o3)=C(O)C(=O)N2CCN2CCOCC2)cc1OC (centres undefined)	G9a inh 17.8µM, JMJD2A Tudor 28.2µM, BAZ2B block inconclusive
Nc1cc(S(=O)(=O)N2CCN(S(=O)(=O)c3ccc4c(c3)OCCO4)CC2)ccn1	none (no result: HP1b chromo inh, G9a inh, L3MBTL1 block, BAZ2B block)
CCc1cccc(CC)c1NC(=O)C(CC)n1nc(C)n2c(cc3cc(C)ccc32)c1=O (centres undefined)	none (no result: L3MBTL1 block)
COc1ccc(CNC(=O)C2CCN(S(=O)(=O)c3ccc4c(ccn4C)c3)CC2)cc1	none (no result: L3MBTL1 block)
NC(=O)c1ccc[n+]([C@@H]2OC(COP(=O)([O-])OP(=O)(O)OCC3OC(n4cnc5c(N)ncnc54)C(O)C3O)C(O)C2O)c1 (some centres undefined)	none (no result: HP1b chromo inh, L3MBTL1 block, JMJD2A Tudor, BAZ2B block)
COc1cccc2cc(C(=O)C3=C(O)C(=O)N(Cc4ccco4)C3c3cccnc3)oc12 (centres undefined)	G9a inh inconclusive, JMJD2A Tudor 79µM (no result: L3MBTL1 block)
C[N+](C)(C)CCCNC(=O)c1ccc(/C=N/O)nc1	G9a inh inconclusive, JMJD2A Tudor 3.98µM, BAZ2B block 20µM (no result: L3MBTL1 block)
S=C(NCC1CCCO1)Nc1ccc(Nc2ccccc2)cc1 (centres undefined)	HP1b chromo inh inconclusive, G9a inh inconclusive, JMJD2A Tudor inconclusive, BAZ2B block inconclusive
Cc1cccc(CNC(=O)CN2CC(C)Sc3ccccc32)c1 (centres undefined)	none (no result: L3MBTL1 block)
Clc1ccc(-c2ccc(-c3nn4c(-c5ccco5)nnc4s3)o2)cc1	JMJD2A Tudor inconclusive (no result: G9a inh, L3MBTL1 block, BAZ2B block)
COc1cc(C(c2sc3nc(C)nn3c2O)N2CCc3ccccc3C2)cc(OC)c1OC (centres undefined)	G9a inh 22µM
COc1cccc(NC(=O)CSc2nc3c(oc4ccccc43)c(=O)n2Cc2ccco2)c1	none (no result: L3MBTL1 block)
O=C(/C=C/c1ccc([N+](=O)[O-])cc1)N1CCN(S(=O)(=O)c2cccs2)CC1	G9a inh 50µM
Cc1ccc(Sc2ccc(N3CCC(C(=O)Nc4ccc(Cl)cc4)CC3)nn2)cc1	none (no result: L3MBTL1 block)
C#CCOCCOCCOCCNc1nc(N2CCN(C(=O)[C@H]([C@@H](C)CC)n3cc([C@@H](N)CC(C)C)nn3)CC2)nc(N2CCN(C(=O)[C@H](Cc3ccc(O)cc3)n3cc([C@@H](N)CC(C)C)nn3)CC2)n1	G9a inh inconclusive, JMJD2A Tudor inconclusive, BAZ2B block 50µM
Clc1ccccc1N/N=C/c1ccc2c(c1)OCO2	G9a inh 8.9µM
O=C(O)c1ccc(S(=O)(=O)/N=C2\C=C(Nc3ccccc3F)C(=O)c3ccccc32)cc1	HP1b chromo inh 40µM, G9a inh 13µM, JMJD2A Tudor 40µM, BAZ2B block 22µM (no result: L3MBTL1 block)
Cc1ccsc1/C=C1/SC(N2CC(C)OC(C)C2)=NC1=O (centres undefined)	G9a inh 45µM
Cc1ccccc1-c1cncnc1NCc1cccnc1	none (no result: HP1b chromo inh, L3MBTL1 block, JMJD2A Tudor, BAZ2B block)
CCOC(=O)c1c(C)oc2ncnc(N3CCN(c4ccccc4OC)CC3)c12	G9a inh inconclusive (no result: L3MBTL1 block)
COc1cccc2sc3cc(C#Cc4ccccn4)ccc3c(=O)c12	JMJD2A Tudor 28µM (no result: G9a inh, BAZ2B block)
